Reference: the supplement of paper PMC12669032

Columns and labels:
Assay in all cases: growth AUC relative to DMSO control (median of replicates) (fraction); higher = more growth (less inhibition), active = hit call of the paper
Settings in all cases: 20 µM; 24 h;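 active = AUC reduced over 20% with Padj below 0.05 in at least 2 of 3 replicates; inactive = otherwise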
Akkermansia muciniphila = system: Akkermansia muciniphila
How it was run: (§1)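 Gut bacterial monocultures were grown anaerobically at 37 °C in mGAM, starting at OD600 0.05, with 20 µM compound (1% DMSO) in round-bottom 96-well plates under pierced gas-permeable seals. OD600 was read hourly for 24 h. Area under the growth curve (minimum OD set to 0) was normalised to the plate median of DMSO controls, or to row and column medians on the industrial chemical plate. The value is the median of three biological replicates grown on separate days.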

Bacteroides caccae = system: Bacteroides caccae
How it was run: as §1

Bacteroides clarus = system: Bacteroides clarus
How it was run: as §1

Bacteroides dorei = system: Bacteroides dorei
How it was run: as §1

Bacteroides stercoris = system: Bacteroides stercoris
How it was run: as §1

[1] = system: Bacteroides thetaiotaomicron
How it was run: as §1

Bacteroides uniformis = system: Bacteroides uniformis
How it was run: as §1

[2] = system: Bifidobacterium longum subsp. longum
How it was run: as §1

Clostridium difficile = system: Clostridium difficile
How it was run: as §1

Collinsella aerofaciens = system: Collinsella aerofaciens
How it was run: as §1

Coprococcus comes = system: Coprococcus comes
How it was run: as §1

Escherichia coli ED1a = system: Escherichia coli ED1a
How it was run: as §1

Escherichia coli IAI1 = system: Escherichia coli IAI1
How it was run: as §1

Eubacterium rectale = system: Eubacterium rectale
How it was run: as §1

[3] = system: Fusobacterium nucleatum subsp. animalis
How it was run: as §1

Lactobacillus gasseri = system: Lactobacillus gasseri
How it was run: as §1

Lactobacillus paracasei = system: Lactobacillus paracasei
How it was run: as §1

Odoribacter splanchnicus = system: Odoribacter splanchnicus
How it was run: as §1

[4] = system: Parabacteroides distasonis
How it was run: as §1

Parabacteroides merdae = system: Parabacteroides merdae
How it was run: as §1

Measured: growth AUC

Cc1cc(C)cc(OCC(C)Nc2nc(N)nc(C(C)(C)F)n2)c1 (stereo not given)
inactive: Akkermansia muciniphila 1.07 | Bacteroides caccae 0.889 | Bacteroides clarus 0.889 | Bacteroides dorei 0.978 | Bacteroides stercoris 0.746 | [1] 0.912 | Bacteroides uniformis 0.962 | [2] 1.03 | Clostridium difficile 0.983 | Collinsella aerofaciens 0.929 | Coprococcus comes 0.958 | Escherichia coli ED1a 0.948 | Escherichia coli IAI1 0.956 | Eubacterium rectale 1.05 | [3] 0.813 | Lactobacillus gasseri 0.974 | Lactobacillus paracasei 0.993 | Odoribacter splanchnicus 0.992 | [4] 0.835 | Parabacteroides merdae 0.87

COc1nc(N)nc(C(F)(F)F)n1
inactive: Akkermansia muciniphila 0.945 | Bacteroides caccae 0.985 | Bacteroides clarus 0.992 | Bacteroides dorei 1.01 | Bacteroides stercoris 0.988 | [1] 0.985 | Bacteroides uniformis 1.01 | [2] 1.04 | Clostridium difficile 1.03 | Collinsella aerofaciens 1.02 | Coprococcus comes 1.05 | Escherichia coli ED1a 0.998 | Escherichia coli IAI1 1 | Eubacterium rectale 0.958 | [3] 1.04 | Lactobacillus gasseri 1.08 | Lactobacillus paracasei 0.964 | Odoribacter splanchnicus 1.01 | [4] 1.03 | Parabacteroides merdae 1.02

CC(C)N(C(=O)C(=O)O)c1ccccc1
inactive: Akkermansia muciniphila 1.01 | Bacteroides caccae 1.01 | Bacteroides clarus 1.05 | Bacteroides dorei 1.03 | Bacteroides stercoris 1.13 | [1] 1.01 | Bacteroides uniformis 1.01 | [2] 1.08 | Clostridium difficile 1.02 | Collinsella aerofaciens 0.981 | Coprococcus comes 1.03 | Escherichia coli ED1a 1.06 | Escherichia coli IAI1 1.05 | Eubacterium rectale 1.11 | [3] 1.09 | Lactobacillus gasseri 1.07 | Lactobacillus paracasei 1.02 | Odoribacter splanchnicus 1.05 | [4] 1.07 | Parabacteroides merdae 1.03

CC(C)OC(=O)[C@@H](C)N(C(=O)c1ccccc1)c1ccc(F)c(Cl)c1
inactive: Akkermansia muciniphila 0.996 | Bacteroides caccae 0.961 | Bacteroides clarus 0.99 | Bacteroides dorei 1.02 | Bacteroides stercoris 0.99 | [1] 0.984 | Bacteroides uniformis 1.04 | [2] 1.01 | Clostridium difficile 0.978 | Collinsella aerofaciens 0.954 | Coprococcus comes 1.05 | Escherichia coli ED1a 1.03 | Escherichia coli IAI1 1 | Eubacterium rectale 1.27 | [3] 1.1 | Lactobacillus gasseri 0.933 | Lactobacillus paracasei 1.09 | Odoribacter splanchnicus 0.977 | [4] 1 | Parabacteroides merdae 1.01

CC(C)CNC(=O)N1CCNC1=O
inactive: Akkermansia muciniphila 1.09 | Bacteroides caccae 0.975 | Bacteroides clarus 1.02 | Bacteroides dorei 0.96 | Bacteroides stercoris 1.18 | [1] 1.02 | Bacteroides uniformis 1.02 | [2] 1.04 | Clostridium difficile 1.04 | Collinsella aerofaciens 1.08 | Coprococcus comes 1.01 | Escherichia coli ED1a 1.02 | Escherichia coli IAI1 1.02 | Eubacterium rectale 1.02 | [3] 1.07 | Lactobacillus gasseri 1.05 | Lactobacillus paracasei 1.04 | Odoribacter splanchnicus 1.06 | [4] 0.956 | Parabacteroides merdae 1.01

COc1cc(Cl)ccc1Oc1ccc(Cl)cc1Cl
inactive: Akkermansia muciniphila 1.03 | Bacteroides caccae 0.902 | Bacteroides clarus 0.933 | Bacteroides dorei 0.948 | Bacteroides stercoris 0.93 | [1] 0.984 | Bacteroides uniformis 0.98 | [2] 0.872 | Clostridium difficile 1.01 | Collinsella aerofaciens 1.01 | Coprococcus comes 0.938 | Escherichia coli ED1a 0.996 | Escherichia coli IAI1 1 | Eubacterium rectale 0.99 | [3] 0.851 | Lactobacillus gasseri 1 | Lactobacillus paracasei 1.16 | Odoribacter splanchnicus 0.947 | [4] 0.988 | Parabacteroides merdae 0.929

CO/N=C(/C(=O)O)c1ccccc1CO/N=C(\C)c1cccc(C(F)(F)F)c1
inactive: Akkermansia muciniphila 1 | Bacteroides caccae 0.913 | Bacteroides clarus 0.954 | Bacteroides dorei 0.981 | Bacteroides stercoris 1.15 | [1] 0.795 | Bacteroides uniformis 0.889 | [2] 0.927 | Clostridium difficile 0.974 | Collinsella aerofaciens 0.936 | Coprococcus comes 0.977 | Escherichia coli ED1a 0.986 | Escherichia coli IAI1 0.979 | Eubacterium rectale 1.07 | [3] 1.04 | Lactobacillus gasseri 0.948 | Lactobacillus paracasei 1.02 | Odoribacter splanchnicus 0.775 | [4] 0.985 | Parabacteroides merdae 0.99

C#CC(C)N(C)C(=O)Nc1ccc(Cl)cc1 (stereo not given)
inactive: Akkermansia muciniphila 0.974 | Bacteroides caccae 0.995 | Bacteroides clarus 0.985 | Bacteroides dorei 0.978 | Bacteroides stercoris 1.1 | [1] 1 | Bacteroides uniformis 0.99 | [2] 0.966 | Clostridium difficile 0.946 | Collinsella aerofaciens 1 | Coprococcus comes 1.05 | Escherichia coli ED1a 1.04 | Escherichia coli IAI1 0.988 | Eubacterium rectale 1 | [3] 1.03 | Lactobacillus gasseri 1.07 | Lactobacillus paracasei 1.02 | Odoribacter splanchnicus 0.994 | [4] 0.95 | Parabacteroides merdae 1.01

CCOC(=O)c1ccc(O)cc1
inactive: Akkermansia muciniphila 1.17 | Bacteroides caccae 0.967 | Bacteroides clarus 1.01 | Bacteroides dorei 0.842 | Bacteroides stercoris 0.993 | [1] 0.991 | Bacteroides uniformis 1 | [2] 1.02 | Clostridium difficile 1.01 | Collinsella aerofaciens 1 | Coprococcus comes 1 | Escherichia coli ED1a 0.974 | Escherichia coli IAI1 0.969 | Eubacterium rectale 1.07 | [3] 1.05 | Lactobacillus gasseri 0.822 | Lactobacillus paracasei 0.978 | Odoribacter splanchnicus 0.988 | [4] 0.893 | Parabacteroides merdae 0.976

CCOC(N)=O
inactive: Akkermansia muciniphila 1.13 | Bacteroides caccae 1.01 | Bacteroides clarus 1.02 | Bacteroides dorei 1.04 | Bacteroides stercoris 1.17 | [1] 1.01 | Bacteroides uniformis 1.01 | [2] 1.06 | Clostridium difficile 1.01 | Collinsella aerofaciens 1.01 | Coprococcus comes 1.03 | Escherichia coli ED1a 1.01 | Escherichia coli IAI1 1.03 | Eubacterium rectale 1 | [3] 1.04 | Lactobacillus gasseri 1.02 | Lactobacillus paracasei 1.02 | Odoribacter splanchnicus 0.955 | [4] 1.1 | Parabacteroides merdae 1.03

CCCCOCN(C(=O)CS(=O)(=O)[O-])c1c(CC)cccc1CC.[Na+]
inactive: Akkermansia muciniphila 0.979 | Bacteroides caccae 0.997 | Bacteroides clarus 0.997 | Bacteroides dorei 1.01 | Bacteroides stercoris 0.923 | [1] 0.934 | Bacteroides uniformis 1.03 | [2] 1.07 | Clostridium difficile 1.02 | Collinsella aerofaciens 1.01 | Coprococcus comes 0.957 | Escherichia coli ED1a 0.973 | Escherichia coli IAI1 0.991 | Eubacterium rectale 0.975 | [3] 0.947 | Lactobacillus gasseri 0.914 | Lactobacillus paracasei 0.957 | Odoribacter splanchnicus 0.938 | [4] 1 | Parabacteroides merdae 0.962

CCSc1nc(NC(C)C)nc(NC(C)C)n1
inactive: Akkermansia muciniphila 0.919 | Bacteroides caccae 1.01 | Bacteroides clarus 0.923 | Bacteroides dorei 0.983 | Bacteroides stercoris 0.88 | [1] 0.863 | Bacteroides uniformis 0.948 | [2] 0.984 | Clostridium difficile 1.03 | Collinsella aerofaciens 0.995 | Coprococcus comes 0.984 | Escherichia coli ED1a 1.01 | Escherichia coli IAI1 0.982 | Eubacterium rectale 0.787 | [3] 0.91 | Lactobacillus gasseri 1.03 | Lactobacillus paracasei 0.896 | Odoribacter splanchnicus 0.968 | [4] 1 | Parabacteroides merdae 0.91

c1ccc(Sc2ccccc2)cc1
inactive: Akkermansia muciniphila 1.03 | Bacteroides caccae 1.01 | Bacteroides clarus 1.08 | Bacteroides dorei 1.01 | Bacteroides stercoris 1.05 | [1] 0.982 | Bacteroides uniformis 1.05 | [2] 1.03 | Clostridium difficile 1.02 | Collinsella aerofaciens 1.04 | Coprococcus comes 1.02 | Escherichia coli ED1a 1.03 | Escherichia coli IAI1 0.967 | Eubacterium rectale 1.02 | [3] 1.08 | Lactobacillus gasseri 1.1 | Lactobacillus paracasei 1.04 | Odoribacter splanchnicus 0.503 | [4] 1.01 | Parabacteroides merdae 1

COC(=O)c1ccc(C)cc1C1=NC(C)(C(C)C)C(=O)N1 (racemic)
inactive: Akkermansia muciniphila 1.03 | Bacteroides caccae 1.01 | Bacteroides clarus 0.971 | Bacteroides dorei 0.975 | Bacteroides stercoris 0.863 | [1] 0.976 | Bacteroides uniformis 1 | [2] 1 | Clostridium difficile 0.972 | Collinsella aerofaciens 0.957 | Coprococcus comes 0.993 | Escherichia coli ED1a 0.969 | Escherichia coli IAI1 0.97 | Eubacterium rectale 1.03 | [3] 0.916 | Lactobacillus gasseri 0.931 | Lactobacillus paracasei 0.959 | Odoribacter splanchnicus 1.07 | [4] 1.03 | Parabacteroides merdae 0.976

COc1nc(N)nc(NC(C)(C)C)n1
inactive: Akkermansia muciniphila 1.01 | Bacteroides caccae 0.996 | Bacteroides clarus 0.965 | Bacteroides dorei 1.03 | Bacteroides stercoris 0.967 | [1] 1.01 | Bacteroides uniformis 1 | [2] 1.01 | Clostridium difficile 0.98 | Collinsella aerofaciens 0.959 | Coprococcus comes 1.03 | Escherichia coli ED1a 1 | Escherichia coli IAI1 0.98 | Eubacterium rectale 0.976 | [3] 0.964 | Lactobacillus gasseri 0.933 | Lactobacillus paracasei 1.02 | Odoribacter splanchnicus 1.07 | [4] 1 | Parabacteroides merdae 1.02
